FMDV inh – antivirals against foot and mouth disease virus | FMDV antiviral cell-based qHTS | Potency, µM (doses to about 57.9 µM), without a hit: at the top dose activity change, negative = inhibition, usual class: inhibitors | actives 1.2% (n = 410,000); calls by dose curve; tested in HEK293T cells; note: read-out not given here; potency is the fitted concentration of half-maximal effect; nearly all actives have a fitted effect of over 45% in size
HCMV inh – inhibitors of human cytomegalovirus. HFF cells, HCMV-luciferase reporter, 72 h; stronger effect = lower value. activity change, negative = inhibition, % at 57.5 µM. actives 4.5% (n = 410,000); in the data active = activity change below about -60%; inconclusive = no clear call, values can overlap the other calls; inactive = above about -39%
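Steps: HFFs plated, 16 h 37C; compounds added; HCMV-luciferase added to MOI 1 PFU/cell; 72 h 37C; OneGlo reagent, 5 min room temperature; luminescence read, normalized to controls.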
HCV inh – HCV inhibition; Huh7.5.1 HCVcc-Cre infection, luciferase reporter, 44 h; Potency, µM (highest dose often 41.8 µM), without a hit: at the top dose activity change, negative = inhibition, most hits filed as inhibitors; actives 3.4% (n = 340,000); AID 651820; active = well fitted inhibition curve with a large enough effect; inconclusive = small, poorly fitted or top-dose-only effect, or another doubt; inactive = no such curve, though single readings can be large or run the other way; note: potency is the fitted concentration of half-maximal effect
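Reporter virus HCVcc-Cre (~0.5 moi) infects cells exposed to compound; seeding density 1,000 cells/well with 4 h settling beforehand. Luminescence, 15 sec read, taken 44 h post-infection following a 15 min RT substrate incubation.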
Marburg entry inh – blocks Marburg virus binding to or entry into cells | Marburg virus pseudotyped entry inhibition, cell reporter | Potency, µM (titrated, usually from 37.8 µM), for the others: top-dose activity change, negative = inhibition, usual class: inhibitors | AID 540276 | actives 1.8% (n = 300,000); calls by dose curve; tested in HEK293 cells; note: potency is the fitted concentration of half-maximal effect
Lassa entry inh – blocks Lassa virus binding to or entry into cells; Potency, µM (titrated, usually from 37.9 µM), inactives show at the top dose activity change, negative = inhibition, actives largely listed as inhibitors; AID 540256; Lassa virus pseudotype entry inhibition, cell reporter; actives 1.2% (n = 300,000); calls by dose curve; tested in HEK293 cells; note: potency is the fitted concentration of half-maximal effect; nearly all actives have a fitted effect of over 50% in size
Active calls of the source: *; ? = inconclusive; nt = no result given; ! = not confirmed by another sample; [ ] = dose if it differs, or a comment. An excerpt weighted towards active compounds, which were near 7.9% of everything screened. % is set by controls: 0 for no effect and ±100 for the full control effect.

SMILES | FMDV inh | HCMV inh | HCV inh | Marburg entry inh | Lassa entry inh
O=C(COC(=O)c1cc(Cl)ccc1O)Nc1ccc2c(c1)OCCO2 | 20% | 0 | 6% | nt | nt
Cc1sc2ncnc(N3CCC(C(=O)NNC(=O)COc4cccc(C(F)(F)F)c4)CC3)c2c1C | 25µM* | -2 | -10% | 0% | 3%
COc1ccc(OC)c2c1C(=O)CC2C (stereo not drawn) | -15% | 15 | nt | nt | nt
O=C(Nc1nc(-c2ccccn2)cs1)c1cccc(S(=O)(=O)N2CCOCC2)c1 | -14% | 0 | 3.5µM* | nt | nt
O=C(Nc1ccc(Br)cc1F)C1CCN(c2nc3ccccc3[nH]2)CC1 | -6% | 0 | nt | nt | 16%[46.1 µM]
CCOC(=O)[C@]12Cc3cc(C)ccc3[C@H]1N(C1CCCCC1)C(=O)c1ccccc12 | 7.9µM* | -103* | nt | nt | nt
CCOC(=O)c1cc(C#N)c(N2CCN(C(=O)c3ccccc3)CC2)nc1C(F)(F)F | ? | -27 | -12% | ? | 11µM*
O=C(CCCN1CC=C(N2C(=O)N=C3C=CC=CC32)CC1)c1ccc(F)cc1 (stereo not drawn) | nt | nt | nt | -2% | nt
FC(F)(F)c1ccc(N2CCN(c3cc(-c4ccccc4)nc4ncnn34)CC2)nc1 | nt | -98* | 8.9µM* | ? | ?
O=C1c2cccc3cccc(c23)C(=O)N1CCN1CCN(CC(O)COCc2ccc(Cl)cc2)CC1 (stereo not drawn) | ? | -79* | 11µM* | ? | 18µM*
C=CCCC(=O)N1C[C@H]2CON(C)[C@H]2C[C@H]1c1ccc(Br)cc1 | -17% | -101* | nt | nt | nt
COc1ccc(C(=O)NCC2(N3CCN(C)CC3)CCCCC2)cc1 | -16% | -8 | nt | -14%[46.1 µM] | -3%[46.1 µM]
CCCC(=O)NCC(c1ccc2c(c1)OCO2)N1CCOCC1 (stereo not drawn) | -5% | 10 | nt | nt | -13%[46.1 µM]
CN(C)S(=O)(=O)N1CCC(N2CCN(Cc3ccc(F)cc3)C(=O)C2=O)CC1 | -15% | 15 | nt | nt | 9%[46.1 µM]
Cc1ccc(NC(=O)c2ccccc2NS(=O)(=O)c2ccc(Cl)s2)cc1S(=O)(=O)N1CCOCC1 | ? | -82* | ? | ? | ?
CC(=O)N1CCC[C@H]1C(=O)NCC1Cc2cc(Cl)cc(-c3ccc4[nH]ccc4c3)c2O1 (stereo partly drawn) | 16% | nt | nt | nt | nt
O=C(COc1ccc([N+](=O)[O-])cc1)N1CCC(c2nc3ccccc3s2)CC1 | ? | -61* | nt | ? | 0%[46.1 µM]
C=C(C)CNC(=S)N/N=C/c1ccc(N2CCOCC2)cc1 | -17% | -78* | ? | ? | ?
CC(=O)c1c(C)[nH]c(C(=O)OCc2csc(CC(=O)Nc3ccccc3C)n2)c1C | 20µM* | 25 | 4.5µM* | nt | nt
COc1ccc(N2CCN(CC(O)COC(c3ccc(F)cc3)c3ccc(F)cc3)CC2)cc1 (stereo not drawn) | -19% | -29 | ? | nt | nt
O=C1C(Cl)=C(N2CCOCC2)C(=O)N1CCc1ccccc1 | -16% | 65 | 25% | -8% | -21%
CC[C@H](C)[C@@H]1NC(=O)[C@@H](CC(C)C)NC(=O)[C@H](C(C)C)NC(=O)[C@H]2CSSC[C@H](NC1=O)C(=O)N2 | 6.3µM* | -106* | nt | nt | nt
Fc1ccc(-c2nc(-c3cccs3)[nH]c2-c2ccc(F)cc2)cc1 | 28µM* | 76 | ? | ? | ?
CC(=O)c1ccccc1OCC(O)CN1CCN(c2ccccn2)CC1 (stereo not drawn) | -16% | -35 | 4% | -5%[46.1 µM] | 4%[46.1 µM]
O=C(C1CCN(S(=O)(=O)Cc2ccccc2)CC1)N1CCN(c2cccc(Cl)c2)CC1 | -29% | 12 | nt | 7%[46.1 µM] | -13%[46.1 µM]
O=C(O)/C=C/c1cn(-c2ccccc2)nc1-c1ccccc1 | 17% | 94 | 13% | nt | nt
CC(Cc1ccccc1)NCC(=O)Nc1cc(N(C)C)nc2ccccc12 (stereo not drawn) | -21% | -25 | -75% | ? | ?
COc1ccc(C(=O)C(CN2CCOCC2)c2ccccc2)cc1F (stereo not drawn) | ? | -105* | ? | 8.9µM* | ?

Compound activity deposited in PubChem by National Center for Advancing Translational Sciences (NCATS).
